In PubChem BioAssay AID977607 (Broad Institute, 2014):
Hit rate of the full screen: of about 1,500 compounds, about 460 (31%) were called active. Roughly 1% stayed inconclusive and do not appear here.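 The calls were made as follows: active = curve reaches 40% activation over neutral controls at an AC40 no higher than the top valid tested concentration; inconclusive = no clear call, values can overlap the other calls; inactive = signal moving opposite to the expected increase, and the rest.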 The list is a sample of the results. Potency and affinity values are given separately.

Assay: GLuc-reported insulin release enhancers, glucose-stimulated beta cells – cell-based, INS-1E, Gaussia luciferase, luminescence, cherry-pick, set 2, dose response (AID 977607);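 also: 0% = median of the plate neutral control wells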
Conditions: INS-1E GLuc insulin secretion reporter, 2-3 h, active compounds read high; at 35 µM, 100% = signal doubled over neutral wells unless noted

Max activation, inactive:
COc1ccc(CCNC(=O)CCn2c(=O)c3cccn3c3cccnc32)cc1OC 27.2% [at 11 µM, 100% = signal doubled over neutral wells], CCCn1c(O)c(N=NC(=O)c2cccnc2)c2cc(Br)ccc21 -23%, Cc1cc(=O)n(Cc2ccccc2)c2ccccc12 22.3%, Cc1ccc(S(=O)(=O)Nc2nc(C)cc(NN)n2)cc1 -19.8% [at 0.015 µM, 100% = signal doubled over neutral wells], COc1ccc(N/C=C/C(=O)c2ccc(Cl)cc2)cc1 -21.2% [at 0.42 µM, 100% = signal doubled over neutral wells], Cc1c(C)c2c(OCC(=O)O)cc3c(c2oc1=O)CCC(C)(C)O3 -24.4% [at 0.135 µM, 100% = signal doubled over neutral wells], COc1cc2c(cc1OC)C(Cc1ccc(O)cc1)NCC2 (stereo not drawn) 24.7% [at 0.0016 µM, 100% = signal doubled over neutral wells], COc1cc2c(cc1OC)C(Cc1ccc(O)cc1)N(C)CC2 (stereo not drawn) -15.9% [at 0.0016 µM, 100% = signal doubled over neutral wells], O=C(NCCC1CCCCN1S(=O)(=O)c1ccc(F)cc1)C(=O)NCc1cccnc1 (stereo not drawn) -23.5% [at 1.2 µM, 100% = signal doubled over neutral wells], COc1ccc2oc(-c3ccncc3)cc(=O)c2c1 16.4%, COc1ccc(C(=O)Cc2cc3cccc(OC)c3oc2=O)cc1 -21.5% [at 0.0016 µM, 100% = signal doubled over neutral wells], COc1ccc2oc(=O)c(C(=O)NCc3ccccn3)cc2c1 -9.33% [at 1.2 µM, 100% = signal doubled over neutral wells], O=C(NCc1ccccn1)c1ccccc1OCc1ccc(Cl)cc1Cl -25.4%, COc1ccc(Cc2nnc(-c3ccccc3)o2)cc1 24.7% [at 0.42 µM, 100% = signal doubled over neutral wells], COc1cc(CN(C)c2ccc(S(=O)(=O)N3CCCC3)cn2)ccc1OC(F)F -33.3% [at 11 µM, 100% = signal doubled over neutral wells], CCN1CCN(CC(=O)Nc2ccc(C(C)=O)cc2)CC1 -17% [at 1.2 µM, 100% = signal doubled over neutral wells], COc1ccc(C(=O)/C=C2/c3ccccc3CC(C)(C)N2C)cc1OC -35.3% [at 1.2 µM, 100% = signal doubled over neutral wells], O=C(NC(=S)Nc1cccc2[nH]ncc12)c1ccccc1 -16.1% [at 1.2 µM, 100% = signal doubled over neutral wells], COc1ccc(C(=O)c2sc(Nc3ccccc3)nc2N)cc1OC 39.1% [at 3.8 µM, 100% = signal doubled over neutral wells], CC(C)COC(=O)N1C[C@H](O)C[C@H]1C(=O)Nc1ccc(Cl)cc1 -12.6% [at 0.015 µM, 100% = signal doubled over neutral wells], Cc1ccc(-c2nc3c(=O)n(C)c4ccccc4c3o2)cc1 27.7% [at 0.42 µM, 100% = signal doubled over neutral wells], O=C(Nc1ccc(NC(=O)c2cccs2)cc1)c1ccc2c(c1)OCO2 -18.9% [at 3.8 µM, 100% = signal doubled over neutral wells], O=C(Nc1ccc2oc(-c3cccnc3)nc2c1)c1ccc2c(c1)OCCO2 21%, CN1CCCCCC1C(=O)N1CCC(N2CCC(C(=O)N3CCOCC3)CC2)CC1 (stereo not drawn) -16.3%, O=C(Nc1nnc(-c2ccc(F)cc2)s1)C1CCN(S(=O)(=O)c2ccc(Cl)cc2)CC1 18.7%, CCOC(=O)c1ccc(S(=O)(=O)N2CCC(C(=O)Nc3nnc(C)o3)CC2)cc1 -12.8% [at 0.0016 µM, 100% = signal doubled over neutral wells], COc1ccccc1N(CC(=O)NCC1CCCO1)C(=O)CNS(=O)(=O)c1ccc(Cl)cc1 (stereo not drawn) -20% [at 0.42 µM, 100% = signal doubled over neutral wells], Fc1ccccc1-c1nnc2ccc3ccccc3n12 -19.8% [at 0.135 µM, 100% = signal doubled over neutral wells], C[C@@H]1CN([C@H](C)CO)C(=O)CCCn2nncc2CO[C@H]1CN(C)C(=O)Nc1ccnc(N2CCOCC2)c1 -14% [at 0.015 µM, 100% = signal doubled over neutral wells], COc1ccc(C(=O)Nc2ccccc2C(=O)NCC2CCCO2)cc1 (stereo not drawn) 6.34%, COc1ccc(NC(=O)C2(c3ccc(NC(=O)c4ccc(OC)cc4)cc3)CCCC2)cc1 -18.4% [at 0.005 µM, 100% = signal doubled over neutral wells], COc1ccc(CCN2CC(=O)NC(=O)C2)cc1OC -13.9% [at 3.8 µM, 100% = signal doubled over neutral wells], CCN(c1ccccc1)c1nc(Cl)nc2c1cnn2C 28.8%, COc1ccc(-c2ccc(=O)n(CC(=O)NC3CCc4ccccc43)n2)cc1OC (stereo not drawn) 20.7% [at 11 µM, 100% = signal doubled over neutral wells], COCc1ccc(C(=O)NC2CCSc3ccccc32)cc1 (stereo not drawn) -17.7%, CCCc1cc(=O)oc2cc(C)cc(OCC(=O)Nc3ccc(S(N)(=O)=O)cc3)c12 24.1% [at 1.2 µM, 100% = signal doubled over neutral wells], Cn1c(=O)c(=O)n(C)c2cc(S(=O)(=O)N3CCN(c4ccc(F)cc4)CC3)ccc21 -17.9% [at 0.046 µM, 100% = signal doubled over neutral wells], CSc1ccc2nnc(-c3cccc(F)c3)n2n1 16.4%, COc1cccc(-c2cc(C(F)(F)F)nc(-n3cncn3)n2)c1 -20.7%, CCN(Cc1ccncc1)C(=O)c1cccc(S(=O)(=O)N2CCCCC2)c1 -18% [at 1.2 µM, 100% = signal doubled over neutral wells], CC(C)CC#Cc1ccc([C@H]2[C@H]3CN(C(=O)c4cnccn4)CC(=O)N3[C@H]2CO)cc1 35.4% [at 0.015 µM, 100% = signal doubled over neutral wells], COc1ccccc1CNC(=O)CCS(=O)(=O)Cc1ccc(C)cc1 -17.3%, Cc1ccc(NC2c3ncccc3C(=O)N2C2CCCCC2)cc1 (stereo not drawn) 28.1%, COc1ccc(C(O)c2nccc3cc(OC)c(OC)cc23)cc1OC (stereo not drawn) 44.3% [at 3.8 µM, 100% = signal doubled over neutral wells], COc1ccc(C2=Nn3c(nnc3-c3ccccc3OC)SC2)cc1OC1CCOC1 (stereo not drawn) 43.3% [at 1.2 µM, 100% = signal doubled over neutral wells], COc1ccc(-c2nnc(-c3cccs3)o2)cc1OC 29.4%, COc1ccc(C2=Nn3c(nnc3-c3ccccc3OC)SC2)cc1OCC1CC1 -35.7%, COc1ccc(CO/N=C/c2c(C)[nH]c(=O)[nH]c2=O)cc1 16.7%, COC(=O)C1C(=O)NC(SC)=C(C#N)C1c1ccccc1 (stereo not drawn) -22.6% [at 0.015 µM, 100% = signal doubled over neutral wells], O=C1N(c2ccccc2)c2ccccc2[C@]12C[C@H](O)CO2 -20.7% [at 0.135 µM, 100% = signal doubled over neutral wells], O=C(COc1ccc(Cl)cc1)NCCS(=O)(=O)N1CCN(c2ccccc2F)CC1 -18.1% [at 0.135 µM, 100% = signal doubled over neutral wells], COc1ccc(OC)c(C2=Nn3c(nnc3-c3ccncc3)SC2)c1 12.7%, CC[C@@H]1CC2=C(C(=O)OC(C)(C)O2)[C@H](c2ccc(F)cc2)O1 23.8% [at 3.8 µM, 100% = signal doubled over neutral wells], C[C@@H]1O[C@H](C2CCCC2)CC2=C1C(=O)OC(C)(C)O2 18% [at 1.2 µM, 100% = signal doubled over neutral wells], C=CCNc1nc(Cl)nc(Nc2ccc(OC)cc2)n1 50.7%, CCOc1cc(/C=C(\CC(=O)O)c2nc3ccccc3s2)ccc1OC -15% [at 0.005 µM, 100% = signal doubled over neutral wells], c1ccc(-c2ccccc2OCCN2CCCCC2)cc1 -15.6% [at 0.015 µM, 100% = signal doubled over neutral wells], C/C=C1\COC(C(=O)NCc2ccccc2)(C(F)(F)F)C=C1C=C1CCCCC1 (stereo not drawn) -27% [at 11 µM, 100% = signal doubled over neutral wells]
